Laboratory results: the supplement of paper PMC10849652
Of roughly 8,800 targets only a part is listed; those with a hit were picked by preference. About 0.5% of all pairs of compound and target were hits. A number with no mark means an inactive call.

Columns and labels:
Assay in all cases: log2 fold change, soluble protein after heating vs DMSO (PISA); higher = thermal stabilisation; K562 lysate, 10 uM; active = over 0.2 and 3.5 SD of the protein, either way, in both replicates (recomputed)
erlotinib = compound: C#Cc1cccc(Nc2ncnc3cc(OCCOC)c(OCCOC)cc23)c1 [erlotinib]
Procedure, shortened: (§1)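 Quantification was by TMTpro 16plex LC-MS/MS with equalised channel sums, applied to the supernatant after 21,000xg for 90 min. Samples were crude K562 extract at 1 mg/mL protein in PBS pH 7.4 with 1 mM MgCl2, treated with 10 μM compound for 30 min, heated for 3 min across 48°C-58°C, pooled and brought to 0.5% NP-40 at 4°C. Values are log-two fold changes in thermal stability relative to solvent controls, from duplicates.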

[1] = compound: C/C(=N\NC(=O)C1=CC(=CC=C1)S(=O)(=O)N2CCOCC2)/C3=C(C=CC(=C3)Cl)O
Procedure, shortened: as §1

[2] = compound: C1=CC(=CC=C1C2=NC3=C(N2)C=C(C=C3)C(=O)N)OC4=CC=C(C=C4)Cl
Procedure, shortened: as §1

[3] = compound: C1=CC2=C(C=CC(=C2)/C=C\3/C(=O)NC(=NCC4=CC=CS4)S3)N=C1
Procedure, shortened: as §1

[4] = compound: C1=CC2=NC=CN=C2C=C1/C=C/3\C(=O)NC(=O)S3
Procedure, shortened: as §1

[5] = compound: C1=CC=C(C=C1)C2=NC(=C(N2)C3=CC=NC=C3)C4=CC(=C(C=C4)Cl)O
Procedure, shortened: as §1

[6] = compound: C1=CC=C2C(=C1)C3=NNC4=CC=CC(=C43)C2=O
Procedure, shortened: as §1

IRAK-1-4 Inhibitor I = compound: C1COCCN1CCN2C3=CC=CC=C3N=C2NC(=O)C4=CC(=CC=C4)[N+](=O)[O-] [IRAK-1-4 Inhibitor I]
Procedure, shortened: as §1

ibrutinib = compound: C=CC(=O)N1CCC[C@@H](n2nc(-c3ccc(Oc4ccccc4)cc3)c3c(N)ncnc32)C1 [ibrutinib]
Procedure, shortened: as §1

[7] = compound: CC(=O)c1cnc2ccc(-c3cc(Cl)c(O)c(Cl)c3)nc2c1N[C@H]1CC[C@H](CN(C)C)CC1
Procedure, shortened: as §1

ralimetinib = compound: CC(C)(C)Cn1c(N)nc2ccc(-c3[nH]c(C(C)(C)C)nc3-c3ccc(F)cc3)nc21 [ralimetinib]
Procedure, shortened: as §1

[8] = compound: CC(C)(O)CC(=O)NCCn1ccc2ncnc(Nc3ccc(Oc4cccc(C(F)(F)F)c4)c(Cl)c3)c21
Procedure, shortened: as §1

[9] = compound: CC(C)C1=C2N=C(C=C(N2N=C1)NCC3=CC=CC=C3)NCCCCCCN
Procedure, shortened: as §1

[10] = compound: CC1=C(C(CC(=O)N1)C2=CC=C(C=C2)C(F)(F)F)C(=O)NC3=C(C=C4C(=C3)C=NN4)F
Procedure, shortened: as §1

[11] = compound: CC1=C(C2=C(C=C1)C(=O)C3=CC=CC=C3N2CCCN)C
Procedure, shortened: as §1

[12] = compound: CC1=C(C=C(C=C1)NC(=O)C2=CC(=CC=C2)C(C)(C)C#N)NC3=CC4=C(C=C3)N=CN(C4=O)C
Procedure, shortened: as §1

[13] = compound: CC1=C(C=C(C=C1)NC(=O)C2=CC(=CC=C2)N(C)C)NC(=O)C3=CC=C(C=C3)O
Procedure, shortened: as §1

[14] = compound: CC1=CC=C(C=C1)SC2=C3C=C(SC3=CN=C2)C(=O)N
Procedure, shortened: as §1

[15] = compound: C1CCN(C1)C(=O)NC2=CC=CC(=C2)NC3=NC=C(C(=N3)NCCC4=CN=CN4)Br
Procedure, shortened: as §1

[16] = compound: C1CN(CCC1(CC2=CC=C(C=C2)Cl)N)C3=NC=NC4=C3C=CN4
Procedure, shortened: as §1

UniProt Q53S58, sequence (Q53S58 whole entry, looked up): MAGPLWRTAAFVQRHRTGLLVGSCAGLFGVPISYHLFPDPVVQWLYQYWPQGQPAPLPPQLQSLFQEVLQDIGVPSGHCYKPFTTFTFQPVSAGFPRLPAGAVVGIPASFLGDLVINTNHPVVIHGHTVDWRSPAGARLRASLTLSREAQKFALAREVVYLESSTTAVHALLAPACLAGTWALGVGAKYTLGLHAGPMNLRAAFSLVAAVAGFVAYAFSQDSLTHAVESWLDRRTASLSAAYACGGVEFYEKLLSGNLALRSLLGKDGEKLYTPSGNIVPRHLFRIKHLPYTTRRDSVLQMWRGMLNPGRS
UniProt Q9Y5Z9, sequence (Q9Y5Z9 whole entry, looked up): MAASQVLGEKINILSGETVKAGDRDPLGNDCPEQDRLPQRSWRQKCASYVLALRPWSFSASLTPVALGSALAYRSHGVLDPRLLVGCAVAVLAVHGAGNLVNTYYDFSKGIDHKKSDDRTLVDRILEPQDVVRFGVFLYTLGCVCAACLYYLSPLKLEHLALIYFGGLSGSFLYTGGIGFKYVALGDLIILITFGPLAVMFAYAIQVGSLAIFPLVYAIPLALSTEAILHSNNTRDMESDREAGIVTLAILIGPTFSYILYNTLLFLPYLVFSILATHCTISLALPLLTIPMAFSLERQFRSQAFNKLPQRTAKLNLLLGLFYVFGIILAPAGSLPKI
UniProt P07437, sequence (P07437 whole entry, looked up): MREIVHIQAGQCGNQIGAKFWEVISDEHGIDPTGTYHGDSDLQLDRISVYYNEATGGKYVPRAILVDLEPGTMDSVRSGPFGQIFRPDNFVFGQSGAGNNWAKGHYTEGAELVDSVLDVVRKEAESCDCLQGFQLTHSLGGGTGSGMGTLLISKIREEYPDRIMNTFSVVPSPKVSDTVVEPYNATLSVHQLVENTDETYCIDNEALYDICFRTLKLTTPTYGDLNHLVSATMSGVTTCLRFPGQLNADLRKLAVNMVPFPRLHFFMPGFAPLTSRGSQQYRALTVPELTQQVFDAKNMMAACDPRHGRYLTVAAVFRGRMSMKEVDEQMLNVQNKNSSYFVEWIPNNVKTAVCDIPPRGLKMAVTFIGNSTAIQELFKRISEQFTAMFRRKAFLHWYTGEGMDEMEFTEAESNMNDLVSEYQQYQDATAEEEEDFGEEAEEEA
UniProt Q5T6F2, sequence (Q5T6F2 whole entry, looked up): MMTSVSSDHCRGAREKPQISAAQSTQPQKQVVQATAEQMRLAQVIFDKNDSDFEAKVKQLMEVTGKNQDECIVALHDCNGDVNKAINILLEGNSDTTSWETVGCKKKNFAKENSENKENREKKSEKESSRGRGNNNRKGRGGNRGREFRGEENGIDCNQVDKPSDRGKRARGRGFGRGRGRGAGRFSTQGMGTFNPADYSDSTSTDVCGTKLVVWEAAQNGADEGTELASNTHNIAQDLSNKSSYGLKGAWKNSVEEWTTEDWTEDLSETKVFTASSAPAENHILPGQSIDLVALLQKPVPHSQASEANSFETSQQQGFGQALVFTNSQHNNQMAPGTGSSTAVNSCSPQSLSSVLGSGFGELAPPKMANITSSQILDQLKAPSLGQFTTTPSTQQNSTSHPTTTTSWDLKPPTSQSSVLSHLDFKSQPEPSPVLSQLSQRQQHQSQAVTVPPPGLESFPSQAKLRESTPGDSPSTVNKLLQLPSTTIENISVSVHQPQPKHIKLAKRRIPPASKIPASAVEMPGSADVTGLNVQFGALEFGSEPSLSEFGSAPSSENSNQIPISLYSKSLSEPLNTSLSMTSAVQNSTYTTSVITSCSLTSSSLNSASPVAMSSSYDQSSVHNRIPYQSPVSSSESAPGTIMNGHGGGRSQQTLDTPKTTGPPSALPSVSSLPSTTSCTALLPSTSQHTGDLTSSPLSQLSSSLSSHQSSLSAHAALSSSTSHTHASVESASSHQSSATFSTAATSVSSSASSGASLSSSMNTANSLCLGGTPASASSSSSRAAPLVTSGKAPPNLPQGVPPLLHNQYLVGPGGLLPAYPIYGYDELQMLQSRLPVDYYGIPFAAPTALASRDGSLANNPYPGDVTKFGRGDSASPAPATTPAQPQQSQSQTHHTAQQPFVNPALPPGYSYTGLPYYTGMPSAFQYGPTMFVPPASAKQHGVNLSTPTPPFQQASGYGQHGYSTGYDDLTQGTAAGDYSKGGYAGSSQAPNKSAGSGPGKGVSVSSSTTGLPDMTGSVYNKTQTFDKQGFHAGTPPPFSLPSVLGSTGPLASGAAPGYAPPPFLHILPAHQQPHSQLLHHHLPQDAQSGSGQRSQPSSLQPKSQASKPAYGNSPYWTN
UniProt P68363, sequence (P68363 whole entry, looked up): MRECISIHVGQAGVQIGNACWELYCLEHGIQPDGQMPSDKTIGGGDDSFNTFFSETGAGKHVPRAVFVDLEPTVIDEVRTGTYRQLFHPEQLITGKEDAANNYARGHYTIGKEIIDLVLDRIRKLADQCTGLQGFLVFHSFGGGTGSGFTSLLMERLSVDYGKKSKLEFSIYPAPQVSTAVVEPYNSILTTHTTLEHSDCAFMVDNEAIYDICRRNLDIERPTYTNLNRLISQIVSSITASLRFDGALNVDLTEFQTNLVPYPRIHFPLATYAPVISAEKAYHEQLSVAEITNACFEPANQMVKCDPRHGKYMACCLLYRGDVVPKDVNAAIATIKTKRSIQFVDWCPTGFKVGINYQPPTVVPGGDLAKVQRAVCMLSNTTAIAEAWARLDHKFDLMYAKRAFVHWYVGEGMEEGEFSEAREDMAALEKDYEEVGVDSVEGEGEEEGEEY
UniProt Q9H497, sequence (Q9H497 whole entry, looked up): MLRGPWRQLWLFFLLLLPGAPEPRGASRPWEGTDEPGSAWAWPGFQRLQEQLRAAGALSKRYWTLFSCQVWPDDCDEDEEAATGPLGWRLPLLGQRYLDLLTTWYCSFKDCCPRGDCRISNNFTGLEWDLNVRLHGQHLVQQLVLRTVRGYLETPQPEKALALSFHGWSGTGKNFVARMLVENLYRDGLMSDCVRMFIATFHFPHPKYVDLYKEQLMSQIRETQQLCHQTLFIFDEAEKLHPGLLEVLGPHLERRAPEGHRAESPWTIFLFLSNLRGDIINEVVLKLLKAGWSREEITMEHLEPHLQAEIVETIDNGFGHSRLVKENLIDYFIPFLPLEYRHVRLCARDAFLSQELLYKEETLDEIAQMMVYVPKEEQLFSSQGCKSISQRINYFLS
UniProt Q9BRZ2, sequence (Q9BRZ2 whole entry, looked up): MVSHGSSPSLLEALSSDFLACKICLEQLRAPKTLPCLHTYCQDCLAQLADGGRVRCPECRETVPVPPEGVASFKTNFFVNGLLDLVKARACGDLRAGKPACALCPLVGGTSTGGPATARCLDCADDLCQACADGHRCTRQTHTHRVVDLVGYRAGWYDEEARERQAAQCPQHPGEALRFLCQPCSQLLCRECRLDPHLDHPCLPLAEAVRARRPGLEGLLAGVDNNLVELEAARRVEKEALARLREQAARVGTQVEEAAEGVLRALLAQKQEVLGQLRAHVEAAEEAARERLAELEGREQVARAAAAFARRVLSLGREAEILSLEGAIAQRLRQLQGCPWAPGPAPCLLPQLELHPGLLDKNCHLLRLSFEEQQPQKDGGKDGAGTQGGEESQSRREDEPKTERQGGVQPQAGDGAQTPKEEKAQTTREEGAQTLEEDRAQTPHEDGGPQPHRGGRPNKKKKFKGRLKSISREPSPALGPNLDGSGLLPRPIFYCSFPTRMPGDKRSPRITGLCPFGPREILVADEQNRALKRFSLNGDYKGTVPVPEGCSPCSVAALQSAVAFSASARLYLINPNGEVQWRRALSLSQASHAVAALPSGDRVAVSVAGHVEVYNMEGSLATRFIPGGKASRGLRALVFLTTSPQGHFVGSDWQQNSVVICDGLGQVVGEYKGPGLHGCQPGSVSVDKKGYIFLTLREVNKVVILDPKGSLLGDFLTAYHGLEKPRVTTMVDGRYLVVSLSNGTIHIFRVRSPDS
UniProt Q9H3M7, sequence (Q9H3M7 whole entry, looked up): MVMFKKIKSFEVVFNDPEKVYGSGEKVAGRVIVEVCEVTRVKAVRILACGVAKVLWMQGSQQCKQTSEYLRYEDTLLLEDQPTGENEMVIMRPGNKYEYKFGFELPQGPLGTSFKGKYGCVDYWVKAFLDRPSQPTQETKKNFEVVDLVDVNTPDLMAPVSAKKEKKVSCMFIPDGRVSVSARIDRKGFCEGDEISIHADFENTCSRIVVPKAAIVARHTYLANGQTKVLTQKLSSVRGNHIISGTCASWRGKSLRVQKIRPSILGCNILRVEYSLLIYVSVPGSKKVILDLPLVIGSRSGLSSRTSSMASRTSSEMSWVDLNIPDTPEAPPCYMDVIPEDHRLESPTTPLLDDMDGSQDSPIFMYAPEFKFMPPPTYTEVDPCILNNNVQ
UniProt O75865, sequence (O75865 whole entry, looked up): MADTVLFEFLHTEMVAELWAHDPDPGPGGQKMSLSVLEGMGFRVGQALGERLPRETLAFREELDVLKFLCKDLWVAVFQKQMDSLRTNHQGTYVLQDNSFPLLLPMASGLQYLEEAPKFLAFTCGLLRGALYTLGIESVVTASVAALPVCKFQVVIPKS
UniProt A6NHL2, sequence (A6NHL2 whole entry, looked up): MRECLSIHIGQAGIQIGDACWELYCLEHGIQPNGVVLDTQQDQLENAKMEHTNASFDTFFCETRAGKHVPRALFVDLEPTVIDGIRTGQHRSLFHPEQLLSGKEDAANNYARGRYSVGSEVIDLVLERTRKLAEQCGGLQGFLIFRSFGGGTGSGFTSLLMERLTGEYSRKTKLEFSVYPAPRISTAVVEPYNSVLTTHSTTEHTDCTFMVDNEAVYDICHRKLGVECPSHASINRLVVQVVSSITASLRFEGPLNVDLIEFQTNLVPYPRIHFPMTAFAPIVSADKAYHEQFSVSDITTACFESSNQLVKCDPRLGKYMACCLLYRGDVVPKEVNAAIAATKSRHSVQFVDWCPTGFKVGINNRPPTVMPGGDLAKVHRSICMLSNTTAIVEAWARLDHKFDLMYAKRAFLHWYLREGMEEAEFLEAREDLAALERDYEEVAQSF

Target | log2 fold change (erlotinib) | log2 fold change [1] | log2 fold change [2] | log2 fold change [3] | log2 fold change [4] | log2 fold change [5] | log2 fold change [6] | log2 fold change (IRAK-1-4 Inhibitor I) | log2 fold change (ibrutinib) | log2 fold change [7] | log2 fold change (ralimetinib) | log2 fold change [8] | log2 fold change [9] | log2 fold change [10] | log2 fold change [11] | log2 fold change [12] | log2 fold change [13] | log2 fold change [14] | log2 fold change [15] | log2 fold change [16]
TTC37 (UniProt Q6PGP7) | 0.05 | -0.148 | 0.07 | -0.014 | -0.069 | -0.187 | -0.068 | 0.051 | 0.012 | 0.047 | -0.024 | 0.012 | -0.012 | -0.019 | -0.188 | 0.154 | -0.043 | -0.15 | – | –
TXNIP (UniProt Q9H3M7) | 0.036 | -0.165 | -0.057 | -0.045 | -0.001 | -0.003 | 0.048 | 0.041 | -0.009 | – | 0.007 | -0.02 | -0.053 | 0.011 | -0.036 | 0.037 | 0.016 | – | -0.042 | 0.017
TUBA1B (UniProt P68363) | 0.031 | -0.022 | 0.009 | -0.018 | 0.006 | -0.013 | -0.018 | 0.022 | -0.012 | 0.008 | 0.025 | 0.003 | 0.021 | -0.011 | -0.003 | 0.018 | 0.022 | 0.005 | 0.009 | 0.02
TK1 (UniProt K7ERV3) | 0.01 | -0.061 | 0.078 | -0.047 | -0.114 | 0.048 | 0.036 | 0.04 | 0.175 | – | -0.018 | -0.061 | -0.114 | -0.013 | -0.023 | 0.032 | -0.028 | – | 0.017 | 0.222
TMEM161B (UniProt Q8NDZ6) | 0.051 | -0.08 | -0.017 | 0.174 | 0.007 | -0.068 | -0.133 | 0.09 | -0.026 | 0.197 | 0 | -0.224 | -0.113 | -0.005 | – | 0.027 | 0.108 | -0.012 | 0.052 | -0.01
TUBB (UniProt P07437) | 0.029 | -0.017 | 0.014 | -0.006 | 0.008 | 0.008 | -0.03 | 0.027 | -0.013 | 0.011 | 0.038 | -0.009 | 0.037 | 0.049 | 0.003 | 0.007 | 0.014 | 0.009 | 0.006 | 0.043
TLK2 isoform 2 (UniProt Q86UE8) | -0.071 | -0.076 | 0.054 | -0.006 | 0.014 | 0.001 | 0.171 | -0.058 | -0.021 | 0.104 | 0.035 | -0.018 | 0.007 | -0.009 | 0.051 | 0 | 0.025 | -0.055 | -0.012 | 0.021
UBIAD1 (UniProt Q9Y5Z9) | 0.013 | 0.16 | -0.128 | 0.092 | – | 0.249 | 0.46 (active) | -0.042 | – | -0.012 | 0.01 | 0.007 | 0.067 | -0.159 | -0.049 | 0.088 | 0.012 | 0.009 | 0.023 | 0.057
TJP1 (UniProt G3V1L9) | 0.169 | 0.199 | 0.087 | -0.119 | -0.068 | 0.014 | 0.063 | 0.047 | 0.024 | – | 0.075 | -0.014 | -0.025 | -0.041 | 0.022 | -0.017 | -0.041 | – | – | –
TRIM56 (UniProt Q9BRZ2) | 0.053 | -0.021 | 0.021 | -0.049 | 0.141 | -0.013 | 0.033 | 0.062 | 0.023 | 0.007 | 0.028 | 0.001 | -0.03 | 0 | 0.002 | -0.06 | 0.014 | 0.033 | 0.039 | 0.003
TNIK (UniProt C9J338) | 0.067 | -0.048 | 0.067 | -0.071 | -0.064 | – | -0.112 | – | 0.041 | -0.076 | – | – | 0.025 | – | -0.042 | 0.16 | – | -0.114 | -0.101 | 0.064
UBAP2 (UniProt Q5T6F2) | -0.02 | -0.02 | 0.032 | 0.01 | 0.022 | -0.159 | 0.016 | 0.016 | 0.014 | 0.009 | -0.044 | -0.067 | 0.008 | 0.03 | 0.006 | -0.474 (active) | -0.026 | -0.019 | -0.009 | 0.001
TMEM177 (UniProt Q53S58) | 0.042 | 0.06 | -0.042 | 0.016 | -0.019 | -0.054 | 0.148 | 0 | 0.079 | -0.022 | -0.287 | -0.311 (active) | 0.007 | – | – | -0.03 | 0.032 | -0.005 | 0.019 | 0.005
UBE2H (UniProt P62256) | -0.002 | -0.002 | 0.009 | 0.008 | 0.014 | 0.029 | 0.019 | -0.026 | 0.032 | 0.026 | -0.033 | -0.002 | -0.004 | 0.064 | 0.022 | 0.005 | 0.026 | -0.027 | 0.013 | -0.036
TOR3A (UniProt Q9H497) | 0 | 0.002 | 0.006 | -0.008 | -0.01 | -0.012 | -0.087 | 0.021 | 0.008 | 0.023 | 0.002 | -0.017 | -0.001 | 0.018 | -0.022 | -0.036 | 0.018 | 0.365 (active) | 0.039 | 0.013
TUBAL3 (UniProt A6NHL2) | -0.018 | -0.01 | -0.076 | -0.114 | -0.004 | -0.011 | -0.134 | 0.078 | 0.002 | -0.071 | 0.056 | -0.145 | 0.116 | -0.009 | -0.008 | – | -0.119 | 0.025 | -0.025 | 0.037
TRAPPC6A isoform 2 (UniProt O75865) | 0.018 | 0.095 | 0.002 | 0.049 | -0.055 | -0.016 | -0.005 | 0.047 | -0.023 | -0.011 | -0.027 | -0.037 | -0.031 | -0.052 | 0.012 | 0.008 | 0.004 | -0.062 | 0.154 | 0.095
